PLK1 PBD block – blocks phosphopeptide binding to human PLK1 polo-box domain | P53350 | Plk1 PBD binding of FITC phosphopeptide, fluorescence polarization | Potency, µM, for inactives: max response, negative = inhibition, most hits filed as inhibitors | actives 2.8% (n = 360,000); further: potency means the concentration at half of the fitted maximal effect; series mostly up to about 57 µM; on the % scale 0 is the no-effect control and ±100 the full control effect; nearly all actives have a fitted effect of over 65% in size
G9a inh – G9a (human) methyltransferase inhibition. Q96KQ7. G9a H3K9 monomethylation, AlphaScreen, 2 h. Potency, µM (highest dose often 102 µM), inactives show at the highest dose activity, negative = inhibition, most hits filed as inhibitors. actives 8.8% (n = 350,000). AID 504332; further: potency means the concentration at half of the fitted maximal effect; on the % scale 0 is the no-effect control and ±100 the full control effect; nearly all actives have a fitted effect of over 75% in size
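AlphaScreen detection with an anti-monomethyl H3K9 antibody quantified product after a 2 h room-temperature reaction containing 500 nM biotinylated H3K9 peptide, 20 µM SAM and 20 nM enzyme, which had been preincubated 15 min with compound.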
JMJD2A Tudor – blocks the human JMJD2A Tudor domain | AID 504339 | actives 4.4% (n = 390,000) | O75164 | Potency, µM (titrated, usually from 114 µM), inactives show at the top dose activity change, negative = inhibition, usual class: inhibitors | AlphaScreen JMJD2A-Tudor / H3K4me3 peptide binding; further: potency means the concentration at half of the fitted maximal effect; on the % scale 0 is the no-effect control and ±100 the full control effect; nearly all actives have a fitted effect of over 50% in size
Target sequence (O75164 whole entry, looked up, the tested form may be a part): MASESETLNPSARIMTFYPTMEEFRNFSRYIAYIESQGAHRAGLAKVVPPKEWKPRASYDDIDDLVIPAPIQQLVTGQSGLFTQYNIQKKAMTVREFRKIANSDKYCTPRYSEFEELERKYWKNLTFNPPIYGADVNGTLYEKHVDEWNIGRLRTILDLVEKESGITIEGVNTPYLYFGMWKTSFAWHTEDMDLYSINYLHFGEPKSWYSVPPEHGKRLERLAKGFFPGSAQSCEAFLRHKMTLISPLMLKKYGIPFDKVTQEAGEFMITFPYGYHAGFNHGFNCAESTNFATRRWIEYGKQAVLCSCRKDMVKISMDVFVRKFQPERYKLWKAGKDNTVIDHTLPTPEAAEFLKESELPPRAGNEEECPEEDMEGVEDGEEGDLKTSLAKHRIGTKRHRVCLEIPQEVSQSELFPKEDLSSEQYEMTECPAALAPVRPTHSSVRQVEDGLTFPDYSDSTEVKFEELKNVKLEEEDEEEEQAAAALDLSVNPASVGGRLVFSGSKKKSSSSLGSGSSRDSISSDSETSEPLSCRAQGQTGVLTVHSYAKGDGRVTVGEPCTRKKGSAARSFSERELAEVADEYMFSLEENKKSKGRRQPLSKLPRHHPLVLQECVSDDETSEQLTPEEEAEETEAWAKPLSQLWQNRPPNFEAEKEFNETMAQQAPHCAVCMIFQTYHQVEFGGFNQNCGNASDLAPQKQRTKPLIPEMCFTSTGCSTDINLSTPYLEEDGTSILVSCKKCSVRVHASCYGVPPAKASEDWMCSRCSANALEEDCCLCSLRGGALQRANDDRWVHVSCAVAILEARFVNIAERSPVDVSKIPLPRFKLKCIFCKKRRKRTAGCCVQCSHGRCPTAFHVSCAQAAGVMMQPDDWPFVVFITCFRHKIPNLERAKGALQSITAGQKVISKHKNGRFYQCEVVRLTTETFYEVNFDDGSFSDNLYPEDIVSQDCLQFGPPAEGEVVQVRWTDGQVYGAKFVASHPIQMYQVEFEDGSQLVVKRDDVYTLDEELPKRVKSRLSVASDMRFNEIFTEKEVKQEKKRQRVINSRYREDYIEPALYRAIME
HP1b chromo inh – blocks HP1-beta chromodomain binding to methylated histone tails. actives 0.56% (n = 390,000). AID 540317. AlphaScreen HP1-beta / biotin-H3K9me3 peptide binding. Potency, µM (top dose mostly 114 µM), for inactives: top-dose activity change, negative = inhibition, most hits filed as inhibitors. P83916; further: potency means the concentration at half of the fitted maximal effect; nearly all actives have a fitted effect of over 70% in size
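Compound inhibition of the preformed complex between 50 nM HP1-beta and 50 nM biotinylated H3K9me3 peptide was read by AlphaScreen. Buffer was PBS pH 7.4 with 0.01% Tween-20. Incubations ran 30 min at room temperature, with 10 ug/mL donor/acceptor beads.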
PI5P4Ka inh – inhibitors of human PI5P4K alpha. max response, %. actives 1.2% (n = 330,000). PI5P4Kalpha enzyme, ADP-Glo luminescence, 60 min; hits give low values. AID 652105. P48426; active means max response of -50% or lower; inconclusive means between -30% and -50%; inactive means -30% or higher; further: value at the top dose of about 77 µM; on the % scale 0 is the no-effect control and ±100 the full control effect
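Enzyme plus substrate dispensed, test compounds pinned in, then ATP (5 microM final) added. After 60 min at RT, ADP-Glo reagent 1 for 45 min and reagent 2 for 30 min preceded luminescence imaging.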
BAZ2B inh – BAZ2B (human) inhibition; Q9UIF8; AlphaScreen BAZ2B-H3K14Ac peptide displacement; Potency, µM (doses to about 114 µM), inactives show at the highest dose activity change, negative = inhibition, usual class: inhibitors; actives 4.4% (n = 360,000); further: potency means the concentration at half of the fitted maximal effect; on the % scale 0 is the no-effect control and ±100 the full control effect; nearly all actives have a fitted effect of over 60% in size
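AlphaScreen displacement: compounds (up to 110uM) incubated 30 min at room temperature with a preformed 50 nM BAZ2B/50 nM biotinylated H3K14Ac peptide complex in PBS pH 7.4 with Tween-20. Donor and acceptor beads at 10 ug/mL final added, 20 min light-protected before reading.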
Active calls of the source: *; u = inconclusive; x = not tested or not shown; [ ] = remark or other dose. An excerpt weighted towards active compounds, which were near 12% of everything screened. Unless noted, the call rests on the fitted dose curve; in most records, active means well fitted curve in the direction sought with a large enough effect; inconclusive means small, poorly fitted or top-dose-only effect, or another doubt; inactive means no such curve, though single readings can be large; an effect the other way counts as inactive or inconclusive.

SMILES | PLK1 PBD block | G9a inh | JMJD2A Tudor | HP1b chromo inh | PI5P4Ka inh | BAZ2B inh
CCN1CCN(C(=O)c2cc(-c3ccc(Cl)s3)nc3ccccc23)CC1 | -3% | x | -13% | 35% | -4 | -12%
Cc1ccc(NC(=S)N2CCc3[nH]c4ccccc4c3C2)cc1 | 0% | x | u | -30% | -7 | 25µM*
CCOC(=O)CCCCCC(=O)Nc1ccc2c(c1)C(=O)N([C@H](C)CO)C[C@H](C)[C@@H](CN(C)S(C)(=O)=O)OCCCC[C@@H](C)O2 | -18% | x | x | x | -7 | x
Cc1ccc(/C(O)=C2/C(=O)C(=O)OC2c2ccc(Cl)cc2)cc1 (stereo not drawn) | u | u | 79µM* | -8% | x | -29%[57.1 µM]
N#C/C(=C/c1cn[nH]c1-c1cccc(Br)c1)C(=O)O | 3% | 5% | -6% | 34% | u | -3%
COc1ccc(C2C3=C(CC(C)(C)CC3=O)Oc3ncn(Cc4ccco4)c(=N)c32)cc1 (stereo not drawn) | -5% | u | u | 24% | x | 50µM*
COc1cc2nc(N(C)CCCNC(=O)[C@@H]3CCCO3)nc(N)c2cc1OC | x | 11%[21.5 µM] | x | x | x | x
COc1ccc(C(=O)Nc2ccccc2C(=O)NC(Cc2ccc(O)cc2)C(=O)NNC(=O)c2ccncc2)cc1 (stereo not drawn) | -23% | 1.4µM* | -12% | 20% | -1 | u
Cc1cc(C(=O)CN2CCCC2)c(C)n1-c1ccc(Cl)cc1 | -15% | 50µM* | -33% | 5% | 3 | -39%
CC(C)(C)c1nnc(NC(=O)CCS(=O)(=O)c2ccccc2)s1 | -29% | 28µM* | -2% | -9% | -10 | -9%
Cc1ccc(/C=C/S(=O)(=O)NCC(=O)OCC(=O)Nc2ccc(C(N)=O)cc2)cc1 | -5% | 45µM* | -14% | 22% | -6 | 5%
O=C1c2cccnc2-c2ncccc21 | -2% | x | -5% | 21% | 1 | 2%
C=CCNc1ncnc2c1ncn2[C@H]1CN(CCN2CCOCC2)C[C@@H](CO)O1 | 1% | x | x | x | 6 | x
CCOC(=O)c1sc(/N=C/c2ccc(O)cc2O)cc1C | 39% | 22µM* | u | 0% | 0 | -36%
COc1ccc(CNC(=O)c2cc3c(=O)n4cccc(C)c4nc3s2)cc1 | x | -1%[59 µM] | -1% | 8% | x | 2%
CCOc1ccc(OCC)c(NC(=O)CSc2nnc(C3CC3)n2CC)c1 | -13% | 22% | -16% | 14% | 0 | -8%
O=S(=O)(Nc1ccc(Cl)cn1)c1ccc(F)cc1 | 3% | x | -10% | 29% | -1 | -11%
COCCSc1ccccc1C(=O)Nc1ccc(Br)cc1 | 3% | 20µM* | 11% | 37% | -5 | -19%
Cc1ccc(C(=O)C2=C(O)C(=O)N(Cc3cccnc3)C2c2ccc(Cl)cc2)o1 (stereo not drawn) | -2% | 50µM* | -14% | -9% | 6 | 11%
O=c1c2c(C(F)(F)F)cc(C(F)(F)F)nc2[nH]n1-c1ccccc1 | -11% | 7.9µM* | u | -23% | x | u
N#Cc1ccc(OC(=O)c2cnccn2)cc1 | u | 32µM* | u | 8% | -1 | 79µM*
Cc1ccc(CNC(=O)c2cccc(NC(=O)N3CCSc4ncccc43)c2)cc1 | x | 9%[59 µM] | -2% | 15% | x | 5%
CN1CCC(=O)N(CCOc2ccccc2)CC1 | -3% | 28µM* | u | 29% | 1 | u
CCN(c1ccccc1)S(=O)(=O)c1ccc(C(=O)N(CCN(C)C)c2nc3c(F)cc(F)cc3s2)cc1 | x | 45µM* | x | x | x | -15%
Cc1ccc2[nH]c(=O)c(CN(CCO)Cc3nnnn3Cc3ccccc3)cc2c1 | x | x | u | 5%[57 µM] | x | x
SMILES | PLK1 PBD block | G9a inh | JMJD2A Tudor | HP1b chromo inh | PI5P4Ka inh | BAZ2B inh
S=c1[nH]nc(-c2ccc(Cl)cc2)n1CCCN1CCOCC1 | -12% | 40µM* | 10µM* | 16% | -2 | 6%
CCN(CC(=O)Nc1ccc(NC(C)=O)cc1)C(=O)CN1C(=O)C2CCCCC2C1=O (stereo not drawn) | -9% | 21%[59 µM] | -11% | 35% | 0 | 28%
COC(=O)C1=C(C)N(CCc2ccccc2)C(=O)C1 | -5% | u | -6% | 32% | -9 | 12%
COc1cccc(CNC(=O)CCCCCn2c(=O)[nH]c3cc(OC)c(OC)cc3c2=O)c1 | x | -1%[59 µM] | -20% | 29% | x | 4%
Cc1ccc(CN(C)c2nc(-c3cccnc3)nc3ccccc23)o1 | -14% | 40µM* | -32% | 24% | -2 | -22%
CCc1ccc(NCc2cc3ccc(OC)cc3n(CC(=O)Nc3ccc(C)c(Cl)c3)c2=O)cc1 | x | 4%[59 µM] | -8% | 13% | x | -22%
Cc1ccc2cc(CN(CCN3CCOCC3)Cc3nnnn3Cc3ccco3)c(=O)[nH]c2c1C | -6% | 56µM* | -7% | 38% | -2 | 7%
CCc1c(C)sc(NC(=O)c2cc(-c3cc(OC)ccc3OC)on2)c1C#N | -2% | -29% | -17% | 24% | x | -23%
O=C(Cc1cc(C(=O)O)c2ccccc2n1)Nc1ccccc1 | -20% | 35µM* | -10% | 30% | 1 | 11%
Cc1ccc(-c2n[nH]c(=S)n2/N=C/C=C\c2ccccc2[N+](=O)[O-])cc1 | -27% | u | u | -7% | -11 | u
CCOC(=O)C1(CCc2ccccc2)CCN(C(=O)C2CCCO2)CC1 (stereo not drawn) | -2% | 5% | 8% | 37% | 1 | 1%
Cc1sc(NC(=O)Cc2ccc3c(c2)OCO3)nc1-c1ccc2c(c1)CCN2C(=O)c1ccc(F)cc1 | -16% | 40µM* | u | -19% | -13 | -10%
COc1cc(C)ccc1OCCOCCN(C)Cc1ccccc1 | -13% | u | 3.2µM* | u | 0 | u
COc1cc(OC)c(NC(=O)Cn2c(=O)cc(C(F)(F)F)c3c(C)nn(C)c32)cc1Cl | x | 9%[59 µM] | -7% | 50% | x | 5%
O=C(Nc1cccc(C(F)(F)F)c1)Nc1cccs1 | x | -42%[59 µM] | -26% | -23% | x | -8%
COc1cc(/C=N/Nc2ccc3ccccc3c2)ccc1OC(=O)c1ccco1 | u | 7.9µM* | -15% | 17% | -15 | -35%
CCCCC(=O)Oc1ccccc1C(=O)O | x | -44%[2.33 µM] | x | x | x | x

Source: PubChem BioAssay
